Assay results as given in the supplement of paper PMC10849652.
About 7,900 targets were measured; listed, in parts, are those with a hit and a random draw of the rest. About 0.6% of all pairs of compound and target were hits.

compound: C[C@H](Nc1ncnc2nc[nH]c12)c1cc2cccc(Cl)c2c(=O)n1-c1ccccc1 [duvelisib]; assay: log2 fold change, soluble protein after heating vs DMSO (PISA); higher = thermal stabilisation; K562 cells, 10 uM, 30 min; active = over 0.2 and 3.5 SD of the protein, either way, in both replicates (recomputed)
Method in brief: (§1)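 Aliquots of K562 cells (2×10^6 cells/mL) treated with 10 μM compound for 30 min were heated for 3 min over 48°C-58°C. After pooling and extraction in PBS with 0.5% NP-40 at 4°C, soluble protein from a 21,000xg, 90 min spin was quantified by TMTpro 16plex LC-MS/MS with channel sums equalised. Thermal stability is expressed against control samples, from duplicates, as a log2 fold change.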

Chain of UniProt Q9BWG4 (Q9BWG4 whole entry, looked up): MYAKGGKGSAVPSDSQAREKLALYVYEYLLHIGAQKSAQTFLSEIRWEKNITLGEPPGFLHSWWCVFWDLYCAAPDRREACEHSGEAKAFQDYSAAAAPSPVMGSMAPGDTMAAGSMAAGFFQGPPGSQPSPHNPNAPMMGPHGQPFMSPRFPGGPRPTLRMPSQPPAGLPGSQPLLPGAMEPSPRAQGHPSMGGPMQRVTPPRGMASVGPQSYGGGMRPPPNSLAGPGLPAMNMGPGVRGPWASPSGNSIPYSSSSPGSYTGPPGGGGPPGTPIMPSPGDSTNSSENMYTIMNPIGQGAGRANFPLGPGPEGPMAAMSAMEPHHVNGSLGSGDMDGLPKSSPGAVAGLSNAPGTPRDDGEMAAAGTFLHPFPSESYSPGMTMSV
Chain of UniProt Q969X1 (Q969X1 whole entry, looked up): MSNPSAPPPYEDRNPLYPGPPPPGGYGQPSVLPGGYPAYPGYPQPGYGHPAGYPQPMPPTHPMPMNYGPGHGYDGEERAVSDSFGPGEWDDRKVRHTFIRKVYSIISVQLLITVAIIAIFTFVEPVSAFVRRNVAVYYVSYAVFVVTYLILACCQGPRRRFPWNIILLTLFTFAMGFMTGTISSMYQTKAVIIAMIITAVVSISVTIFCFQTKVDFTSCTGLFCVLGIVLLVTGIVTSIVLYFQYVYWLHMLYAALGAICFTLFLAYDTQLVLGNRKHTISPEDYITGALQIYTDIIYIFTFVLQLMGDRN
Chain of UniProt O95359 (O95359 whole entry, looked up): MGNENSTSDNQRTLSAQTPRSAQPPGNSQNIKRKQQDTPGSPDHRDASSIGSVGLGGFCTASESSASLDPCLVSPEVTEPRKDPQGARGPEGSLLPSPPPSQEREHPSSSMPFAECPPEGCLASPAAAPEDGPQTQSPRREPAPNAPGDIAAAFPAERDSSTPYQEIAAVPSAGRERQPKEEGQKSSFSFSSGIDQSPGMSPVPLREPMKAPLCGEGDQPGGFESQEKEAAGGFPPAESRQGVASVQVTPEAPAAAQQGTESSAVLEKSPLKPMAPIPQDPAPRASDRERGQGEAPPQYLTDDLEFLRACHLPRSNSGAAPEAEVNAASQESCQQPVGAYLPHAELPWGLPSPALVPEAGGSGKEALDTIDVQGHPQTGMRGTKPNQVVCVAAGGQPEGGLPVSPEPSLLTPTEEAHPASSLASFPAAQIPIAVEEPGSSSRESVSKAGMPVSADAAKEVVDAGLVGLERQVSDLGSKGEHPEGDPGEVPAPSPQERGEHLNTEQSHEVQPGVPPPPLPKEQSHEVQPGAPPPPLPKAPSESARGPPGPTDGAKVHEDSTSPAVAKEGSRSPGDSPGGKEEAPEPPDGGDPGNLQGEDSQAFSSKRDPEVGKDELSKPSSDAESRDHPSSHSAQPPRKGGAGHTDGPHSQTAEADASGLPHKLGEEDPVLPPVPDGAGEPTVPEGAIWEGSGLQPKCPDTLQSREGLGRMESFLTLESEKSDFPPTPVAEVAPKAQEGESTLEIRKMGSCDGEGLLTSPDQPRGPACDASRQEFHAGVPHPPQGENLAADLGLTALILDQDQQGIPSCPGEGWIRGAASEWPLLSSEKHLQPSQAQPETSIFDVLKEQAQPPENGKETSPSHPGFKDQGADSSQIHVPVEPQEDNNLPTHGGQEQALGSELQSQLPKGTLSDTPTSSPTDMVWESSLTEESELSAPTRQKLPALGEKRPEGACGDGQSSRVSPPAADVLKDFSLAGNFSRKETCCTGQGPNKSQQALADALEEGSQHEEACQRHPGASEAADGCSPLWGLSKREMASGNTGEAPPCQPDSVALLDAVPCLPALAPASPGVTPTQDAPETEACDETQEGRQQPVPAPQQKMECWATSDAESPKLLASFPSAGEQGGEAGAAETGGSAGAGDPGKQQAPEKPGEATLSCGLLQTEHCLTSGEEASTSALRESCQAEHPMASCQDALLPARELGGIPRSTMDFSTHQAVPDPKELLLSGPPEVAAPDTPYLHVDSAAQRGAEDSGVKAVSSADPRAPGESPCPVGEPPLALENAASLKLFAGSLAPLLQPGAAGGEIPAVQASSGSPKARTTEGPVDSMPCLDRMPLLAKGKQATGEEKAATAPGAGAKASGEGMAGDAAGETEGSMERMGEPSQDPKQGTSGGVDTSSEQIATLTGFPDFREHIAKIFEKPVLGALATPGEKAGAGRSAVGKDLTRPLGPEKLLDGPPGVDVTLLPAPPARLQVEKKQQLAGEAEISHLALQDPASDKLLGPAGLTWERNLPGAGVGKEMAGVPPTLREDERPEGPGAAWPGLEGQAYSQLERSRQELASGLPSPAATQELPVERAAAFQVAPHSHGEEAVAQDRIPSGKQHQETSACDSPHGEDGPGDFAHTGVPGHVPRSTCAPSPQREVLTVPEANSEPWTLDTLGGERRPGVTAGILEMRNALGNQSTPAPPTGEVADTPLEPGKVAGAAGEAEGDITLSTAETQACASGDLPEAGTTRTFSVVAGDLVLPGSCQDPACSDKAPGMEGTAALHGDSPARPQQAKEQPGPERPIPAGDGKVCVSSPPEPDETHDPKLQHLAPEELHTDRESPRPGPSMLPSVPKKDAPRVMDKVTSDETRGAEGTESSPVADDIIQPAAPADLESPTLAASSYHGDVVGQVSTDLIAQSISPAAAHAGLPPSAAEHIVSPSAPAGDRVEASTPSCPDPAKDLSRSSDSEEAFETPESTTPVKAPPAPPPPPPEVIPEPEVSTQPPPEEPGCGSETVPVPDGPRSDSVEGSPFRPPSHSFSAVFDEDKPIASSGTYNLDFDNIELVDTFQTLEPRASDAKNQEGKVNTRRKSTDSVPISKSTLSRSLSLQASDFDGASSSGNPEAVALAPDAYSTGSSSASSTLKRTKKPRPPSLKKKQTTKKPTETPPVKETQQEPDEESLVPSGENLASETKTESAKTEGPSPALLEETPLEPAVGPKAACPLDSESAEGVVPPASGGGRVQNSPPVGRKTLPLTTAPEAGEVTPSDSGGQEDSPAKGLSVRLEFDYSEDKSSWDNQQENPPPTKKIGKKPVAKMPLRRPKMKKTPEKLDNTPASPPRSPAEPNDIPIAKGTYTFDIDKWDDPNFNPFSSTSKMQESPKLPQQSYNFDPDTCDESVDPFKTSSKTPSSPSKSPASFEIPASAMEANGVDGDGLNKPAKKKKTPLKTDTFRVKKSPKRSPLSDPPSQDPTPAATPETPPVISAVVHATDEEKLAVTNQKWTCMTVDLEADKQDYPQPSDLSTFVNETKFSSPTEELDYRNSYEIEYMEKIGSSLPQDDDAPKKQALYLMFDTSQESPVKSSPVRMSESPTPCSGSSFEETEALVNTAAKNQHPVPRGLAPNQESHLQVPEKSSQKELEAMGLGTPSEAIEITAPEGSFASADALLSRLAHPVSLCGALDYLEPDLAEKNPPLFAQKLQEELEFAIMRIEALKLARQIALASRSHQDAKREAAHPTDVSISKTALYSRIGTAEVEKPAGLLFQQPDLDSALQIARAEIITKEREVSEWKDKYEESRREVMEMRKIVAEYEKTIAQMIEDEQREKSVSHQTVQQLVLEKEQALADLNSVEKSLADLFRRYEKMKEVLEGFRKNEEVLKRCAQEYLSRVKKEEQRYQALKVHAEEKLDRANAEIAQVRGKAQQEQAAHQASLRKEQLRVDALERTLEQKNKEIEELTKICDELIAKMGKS
Chain of UniProt Q13428 (Q13428 whole entry, looked up): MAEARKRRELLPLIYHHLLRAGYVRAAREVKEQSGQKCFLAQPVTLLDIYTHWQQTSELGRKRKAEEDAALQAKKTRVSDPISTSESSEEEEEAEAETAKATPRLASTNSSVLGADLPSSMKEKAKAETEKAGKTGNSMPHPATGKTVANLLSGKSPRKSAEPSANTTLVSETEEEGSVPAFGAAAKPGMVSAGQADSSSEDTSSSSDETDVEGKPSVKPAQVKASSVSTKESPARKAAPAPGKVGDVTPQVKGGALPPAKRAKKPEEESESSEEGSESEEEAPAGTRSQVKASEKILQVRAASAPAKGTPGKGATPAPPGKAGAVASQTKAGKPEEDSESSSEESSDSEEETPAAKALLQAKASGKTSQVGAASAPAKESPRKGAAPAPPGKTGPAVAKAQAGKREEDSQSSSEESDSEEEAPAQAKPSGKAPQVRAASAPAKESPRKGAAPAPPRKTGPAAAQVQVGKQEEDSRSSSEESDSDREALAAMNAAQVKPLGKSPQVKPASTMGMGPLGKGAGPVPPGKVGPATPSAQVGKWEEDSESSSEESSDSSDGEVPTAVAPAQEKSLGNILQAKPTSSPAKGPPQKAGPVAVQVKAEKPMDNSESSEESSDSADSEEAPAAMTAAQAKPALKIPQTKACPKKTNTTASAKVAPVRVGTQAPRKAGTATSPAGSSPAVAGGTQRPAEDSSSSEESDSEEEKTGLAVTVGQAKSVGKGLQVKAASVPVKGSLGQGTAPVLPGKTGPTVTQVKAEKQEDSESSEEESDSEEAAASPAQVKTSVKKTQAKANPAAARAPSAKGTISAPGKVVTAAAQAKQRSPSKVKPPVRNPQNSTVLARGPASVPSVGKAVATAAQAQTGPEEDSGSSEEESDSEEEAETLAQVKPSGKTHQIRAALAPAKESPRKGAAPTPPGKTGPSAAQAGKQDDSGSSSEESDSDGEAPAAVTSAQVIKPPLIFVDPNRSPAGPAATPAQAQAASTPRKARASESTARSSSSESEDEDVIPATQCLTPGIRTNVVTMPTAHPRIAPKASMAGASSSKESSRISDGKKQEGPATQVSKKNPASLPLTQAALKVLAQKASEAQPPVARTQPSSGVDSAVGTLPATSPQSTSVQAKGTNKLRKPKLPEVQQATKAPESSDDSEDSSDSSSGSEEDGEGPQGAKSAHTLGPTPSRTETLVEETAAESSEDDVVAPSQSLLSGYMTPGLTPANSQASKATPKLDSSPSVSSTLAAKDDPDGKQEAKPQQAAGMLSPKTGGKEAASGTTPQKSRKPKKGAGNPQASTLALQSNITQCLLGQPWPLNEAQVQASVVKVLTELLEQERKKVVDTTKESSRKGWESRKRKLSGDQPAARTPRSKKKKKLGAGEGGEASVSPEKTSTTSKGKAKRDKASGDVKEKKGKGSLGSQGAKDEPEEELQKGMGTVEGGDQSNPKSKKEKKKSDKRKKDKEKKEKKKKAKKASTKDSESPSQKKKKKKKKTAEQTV

log2 fold change, inactive:
TMBIM1 (UniProt Q969X1) 0.042, SP2 (UniProt Q02086) -0.08, TACC2 (UniProt O95359) 0.058, TK1 (UniProt K7ERV3) 0.046, SSBP4 (UniProt Q9BWG4) 0.255, TAF6L (UniProt Q9Y6J9) 0.246

compound: Cc1cc(Nc2cc(CN3CCOCC3)c3nc(C)c(Cc4ccc(Cl)cc4F)n3n2)n[nH]1 [gandotinib]; assay: as above
Method in brief: as §1

log2 fold change, inactive:
SMPD4 isoform 2 (UniProt Q9NXE4) -0.263, SPIRE1 (UniProt Q08AE8) 0.344, TCOF1 isoform 3 (UniProt Q13428) -0.166, SLC8B1 (UniProt Q6J4K2) -0.053, SSB (UniProt E7ERC4) -0.352, TAOK2 (UniProt Q9UL54) -0.045, SRCAP (UniProt Q6ZRS2) -0.069, TENT5C (UniProt Q5VWP2) 0.142, TBC1D2 (UniProt Q9BYX2) -0.04, SLC46A1 (UniProt Q96NT5) -0.006, SMARCB1 (UniProt Q12824) 0.49, TIMM10B (UniProt Q9Y5J6) 0.087, TEX30 (UniProt Q5JUR7) -0.292, SLC39A1 (UniProt Q9NY26) -0.137, SMIM20 isoform 2 (UniProt Q8N5G0) 0.068, TMBIM1 (UniProt Q969X1) -0.017, TACC2 (UniProt O95359) -0.154, TK1 (UniProt K7ERV3) -0.029, SSBP4 (UniProt Q9BWG4) -0.121, TAF6L (UniProt Q9Y6J9) -0.08

compound: Cc1cc(Nc2cc(N3CCN(C)CC3)nc(Sc3ccc(NC(=O)C4CC4)cc3)n2)n[nH]1 [tozasertib]; assay: as above
Method in brief: as §1

log2 fold change, inactive:
SLC35B1 isoform 2 (UniProt P78383) 0.075, SMPD4 isoform 2 (UniProt Q9NXE4) -0.163, TC2N (UniProt Q8N9U0) -0.095, SPIRE1 (UniProt Q08AE8) -0.052, TCOF1 isoform 3 (UniProt Q13428) 0.073, SLC9A6 isoform 3 (UniProt Q92581) -0.126, TAOK2 (UniProt Q9UL54) -0.02, SRCAP (UniProt Q6ZRS2) 0.064, TENT5C (UniProt Q5VWP2) -0.05, TBP (UniProt P20226) 0.072, SLC46A1 (UniProt Q96NT5) 0.035, SMARCB1 (UniProt Q12824) 0.252, SYK (UniProt P43405) 0.031, TCOF1 isoform 6 (UniProt Q13428) -0.008, SLC35B4 (UniProt Q969S0) 0.063, TIMM10B (UniProt Q9Y5J6) -0.114, SLC35F6 (UniProt Q8N357) 0.034, TEX30 (UniProt Q5JUR7) 0.045, SMIM20 isoform 2 (UniProt Q8N5G0) 0.069, TMBIM1 (UniProt Q969X1) -0.154, TACC2 (UniProt O95359) 0.056, TK1 (UniProt K7ERV3) 0.012, SSBP4 (UniProt Q9BWG4) -0.014, TAF6L (UniProt Q9Y6J9) 0.115
